According to PubChem BioAssay AID371 (SRMLSC, 2006):
Hit rate of the full screen: of about 3,300 compounds, about 280 (8.5%) were called active.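 How the source made its calls: active means mean growth inhibition over the two runs of 50% or more; inactive means mean growth inhibition under 50%.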 What follows is part of a selection rich in actives, with near analogues and random picks from the rest.

Test: A549 NSCLC cell proliferation inhibitors – ATP luminescence, human non-small cell lung line, primary screen (AID 371);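 further: compound exposure lasted 72 h before the ATP read; 0% = untreated cell signal and 100% = no luminescence left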
Conditions: at 10 µM, hits give high values

Growth inhibition, inactive:
OC(CNCCCN1CCCCC1)COc1ccccc1 (configuration not stated) 4.57%, COc1ccc(OC)c(C2C(C#N)=C(N)Oc3cc(C)n(Cc4ccccn4)c(=O)c32)c1 (configuration not stated) -2.3%, CCN(CC)CCN1C(=O)c2ccccc2NC1c1cc(OC)c(OC)c(OC)c1 (configuration not stated) 0.59%, Clc1ccc2c(c1)C(N1CCNCC1)=Nc1ccccc1O2 31.9%, CCCCCOc1ccc(C(=O)NCC(=O)NCC(=O)OCC)cc1 36.1%, Cc1cc(N/C=C/C(=O)c2cccc3ccccc23)no1 40.5%, Cc1ccccc1COc1ccc(/C(O)=C2/C(=O)C(=O)N(CCCn3ccnc3)C2c2ccco2)cc1 (configuration not stated) 1.79%, c1ccc2c(c1)[nH]c1c(N3CCSCC3)ncnc12 33.6%, CCOC(=O)C1CCCN(c2nc3ccccc3nc2C(C#N)C(=O)OC(C)COC)C1 (configuration not stated) 24.2%, CC1(C)Cc2nc(NCCCO)c(C#N)cc2CO1 -0.91%, CCOc1ccc(C2/C(=C(/O)c3ccc(OC)cc3)C(=O)C(=O)N2c2cc(C)on2)cc1OC (configuration not stated) -9.53%, Cc1nn(C)cc1C1C2=C(CC(C)(C)CC2=O)OC2=C1C(=O)CC(C)(C)C2 1.38%, CCC(=O)Nc1nc(C)c(Oc2ccccc2)c(=O)[nH]1 1.39%, Cn1c(=O)n(Cc2ccccc2)c(=O)c2c1nc(NCC1CCCO1)n2Cc1ccccc1 (configuration not stated) 45.3%, COc1ccc(CCNc2oc(COc3ccccc3)nc2C#N)cc1 31.8%, CC(Sc1ccc2ccccc2n1)C(=O)O (configuration not stated) -2.6%, O/N=C1\CCc2cc(Cl)ccc21 -5.2%, N#Cc1nc(-c2cccs2)oc1NCc1ccccc1Cl 16.3%, CC(NC(=O)c1ccc(=O)oc1)c1ccccc1 (configuration not stated) 3.88%, CCOC(=O)CCCCC(=O)NC(CO)C(=O)NC (configuration not stated) -2.55%, CCOC(=O)c1ccc(N2CC(O)=C(c3nc4ccccc4c(=O)[nH]3)C2=N)cc1 2.08%, CCC(=O)c1ccc(O)cc1 4.76%

Growth inhibition, active:
COc1cccc(-c2nc(NCCN3CCOCC3)c3ccccc3n2)c1O 80.7%, N#Cc1ccc(-c2ccc(OCC(O)Cn3nnc4ccccc43)cc2)cc1 (configuration not stated) 57.7%, O=C1c2ccccc2C(=O)C1c1ccc2ccccc2n1 74.9%, Cc1ccc(C(=O)CSC2=C(C#N)C(c3ccco3)C3=C(CCCC3=O)N2)cc1 (configuration not stated) 76.4%, CCC(C)Nc1nc(-c2cccc(OC)c2O)nc2ccccc12 (configuration not stated) 71.5%
